Sampled rows, rich in hits. Any-hit rate of the full collection: about 3.8%.
NTR1 ag: agonists of human NTR1, primary screen, imaging, U2OS cells, beta-arrestin-GFP, high content | hit rate 0.17% among 330,000 | NTR1-U2OS beta-arrestin-GFP spot imaging, agonist mode | activation, % at 20 µM | Neurotensin receptor type 1 (Homo sapiens), P30989;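 active means activation at or above 40% of the spot to cytoplasm intensity ratio, with at least 20 cells analyzed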;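 further: 0% = DMSO without peptide and 100% = 100 nM NTR1 peptide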
Target sequence (P30989 whole entry, looked up): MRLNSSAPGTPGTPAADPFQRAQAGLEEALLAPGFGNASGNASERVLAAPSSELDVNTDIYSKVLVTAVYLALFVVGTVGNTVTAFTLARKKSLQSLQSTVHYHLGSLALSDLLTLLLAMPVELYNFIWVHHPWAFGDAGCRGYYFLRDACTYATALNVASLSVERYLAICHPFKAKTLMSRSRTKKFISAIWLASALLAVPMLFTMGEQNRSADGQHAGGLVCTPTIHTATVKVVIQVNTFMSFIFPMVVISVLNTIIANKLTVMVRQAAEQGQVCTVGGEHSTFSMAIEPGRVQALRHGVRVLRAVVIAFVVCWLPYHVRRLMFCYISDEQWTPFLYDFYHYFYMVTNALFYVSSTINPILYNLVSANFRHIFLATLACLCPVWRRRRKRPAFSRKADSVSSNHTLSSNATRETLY
Mdm2-MdmX inh: inhibitors of human Mdm2-MdmX association, primary screen, cell-based, luminescence, split luciferase, SaOS-2, uHTS. SaOS-2 split-luciferase Mdm2/MdmX complementation. AID 485346, 2010. Protein Mdm4 (Homo sapiens) + E3 ubiquitin-protein ligase Mdm2 (Homo sapiens), …. inhibition, % at 8 µM. hit rate 3% among 330,000;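 active means inhibition of at least 50% at 8 µM in the primary screen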
Jurkat NFkB inh: inhibitors of induced NF-kB luciferase reporter, primary screen, TCR NF-kB activation inhibitor project, cell-based, luminescence, uHTS. Jurkat, PMA/ionomycin-induced NF-kB luciferase reporter. inhibition, % at 4 µM. AID 435003, 2010. hit rate 0.53% among 330,000; in the data active means inhibition above about 50%
697 NFkB inh: inhibitors of PMA/ionomycin-induced NF-kB reporter, 697 cells, primary screen, B-cell NF-kB inhibitor project, cell-based, luminescence, uHTS | inhibition, % at 4 µM | AID 435022, 2010 | 697 B-cell NF-kB luciferase reporter, 16 h | hit rate 0.33% among 330,000; in the data active means inhibition above about 35%
Beta apoptosis: inhibitors of cytokine-induced beta cell apoptosis, primary screen, luminescence; AID 435005, 2010; protection from apoptosis, % (test concentration not listed); INS-1E cytokine-induced death, ATP luminescence, 48 h; percent of positive-control rescue, neutral wells zero; hit rate 0.8% among 300,000;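 active means Every replicate reaches about 75%, or at least half do and their mean reaches it too, limit read from the data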;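 further: 0% = cytokine-treated negative control wells and 100% = positive control rescue; higher means more ATP so stronger rescue from cytokine killing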
Bfl-1 A1 inh: caspase 3/7 activation in MEF A1-2A-BIM cells, primary screen, A1 inhibitor project, cell-based, luminescence, HTS. hit rate 0.066% among 330,000. caspase activation, % (no concentration beside the values). Caspase-Glo 3/7 luminescence, 3 h; percent of clofoctol response, vehicle zero;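 active means over half of replicate activation scores above 10%, or exactly half above 10 with the replicate mean above 10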
Mdm2-MdmX conf: Mdm2-MdmX complex disruptors, retested hits, confirmation, luminescence, single concentration; Mdm2-MdmX binding, luminescent assay; AID 489028, 2010; hit rate 55% among 10,000; shares compounds with Mdm2-MdmX inh; inhibition, % at 8 µM; in the data active means inhibition above about 40%
Full FLuc ctr: full-length luciferase signal inhibition, confirmation, counter-screen for Mdm2/MdmX interaction inhibitor project, cell-based, single concentration, SaOS-2; hit rate 77% among 6,200; shares compounds with Mdm2-MdmX inh; SaOS-2 full-length luciferase counterscreen, luminescence; AID 504607, 2011; inhibition, % at 8 µM;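 active means mean inhibition at 8 µM reaching about 37%, which flags the compound as non-specific, limit read from the data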;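 further: p53-null SaOS-2 cells with luciferase driven by a doxycycline-inducible promoter; compound on cells about two nights before reading with doxycycline added after day one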
* = called active by the depositor; ? = inconclusive; . = no result given.

SMILES	NTR1 ag	Mdm2-MdmX inh	Jurkat NFkB inh	697 NFkB inh	Beta apoptosis	Bfl-1 A1 inh	Mdm2-MdmX conf	Full FLuc ctr
O=C(/C=C/c1ccc(S(=O)(=O)N2CCOCC2)cc1)NC(CO)C(O)c1ccc([N+](=O)[O-])cc1 (centres undefined)	0	16	3	14	-4	-1	.	.
CCC1CCc2sc(C(=O)NCC(c3ccc(OC)cc3)N3CCCC3)cc2C1 (centres undefined)	9	50*	-4	-1	10	1	31	.
COC(=O)c1ccc(C(=O)Nc2cc(Cl)ccc2Cl)cc1NC(=O)c1ccc(N(C)C)cc1	0	70*	-15	19	-15	0	7	.
COc1ccc(NC(=O)C2CC(=O)N/C(=N/N=C/c3ccccc3)S2)cc1 (centres undefined)	4	79*	9	-6	-8	1	59*	91*
COc1ccc2oc(=Nc3ccccc3)c(-c3nc4ccccc4[nH]3)cc2c1	2	88*	-88	-172	25	-5	-84	.
CC1=NN(c2cccc(C(=O)O)c2)C(=O)/C1=C\C=C/c1ccccc1	18	65*	43	-133	.	.	15	.
Cc1csc2c(N3CCN(S(=O)(=O)c4ccc(Cl)cc4)CC3)ncnc12	3	-2	12	2	-5	0	.	.
CCCCCCCC(=O)N/N=C/c1ccc([N+](=O)[O-])o1	2	6	-9	16	0	0	.	.
CC(=O)c1cc(CN2CCC(n3nccc3NC(=O)c3ccccc3)CC2)cs1	0	1	5	-10	3	0	.	.
Cc1cccc(C(=O)NNC(=O)C2CC2)c1	0	8	-8	-3	2	0	.	.
O=c1oc(-c2ccccc2Br)nc2ccccc12	7	65*	2	13	.	1	50*	47*
N#C/C(=N\Nc1ccccc1)C(N)=S	0	37	10	-19	9	-2	.	.
CC1(CCc2ccccc2)NC(=O)N(CC(=O)Nc2ccc(OC(F)F)cc2)C1=O (centres undefined)	0	18	-6	-11	5	1	.	.
Cc1cc(C)cc(N=c2c([N+](=O)[O-])nn(-c3ccc4c(c3)OCCO4)n2O)c1	4	70*	26	33	-4	0	65*	45*
CCCC(=O)NC(c1cccs1)c1cc(Cl)c2cccnc2c1O (centres undefined)	2	82*	-5	-35	93*	1	69*	25
O=C(NNc1c2ccccc2nc2ccccc12)c1ccc(Cl)cc1	7	87*	-17	-2	34	0	67*	43*
COc1cccc(-c2nc(NCc3ccccc3)c3ccccc3n2)c1O	17	56*	-23	12	6	0	16	.
Cc1ccc(/C=N/N2C(=S)SC(C)(C)C2N(O)C(=O)Nc2ccc([N+](=O)[O-])cc2)cc1 (centres undefined)	19	67*	-2	7	11	1	25	.
CC1(C2CC2)NC(=O)N(CC(=O)N2CCN(c3ccccc3)CC2)C1=O (centres undefined)	-3	0	-1	-11	-2	-1	.	.
CCN(C[C@H]1N[C@@](Cc2ccccc2)(C(=O)OC)[C@H]2C(=O)N(Cc3ccccc3)C(=O)[C@@H]12)C(=O)Nc1ccc(C)cc1	-2	54*	8	15	.	.	51*	74*
Cc1ccc(C)c(C2C(=O)c3ccccc3C2=O)c1	-1	9	-9	2	-2	0	.	.
CCCCN(C)S(=O)(=O)c1ccc(C(=O)Nc2nnc(CSC)o2)cc1	-1	51*	-8	22	.	1	27	.
CN(C)CCNC(=O)COc1ccc(C23CC4CC(CC(C4)C2)C3)cc1	4	66*	-5	6	13	0	23	.
CCOC(=O)C1(CCc2ccccc2)CCN(Cc2ccc(OC)cc2)CC1	0	14	-6	-28	7	0	.	.
O=C1C([N+](=O)[O-])=C(O)c2cccc3cccc1c23	.	.	.	.	-20	0	.	.
SMILES	NTR1 ag	Mdm2-MdmX inh	Jurkat NFkB inh	697 NFkB inh	Beta apoptosis	Bfl-1 A1 inh	Mdm2-MdmX conf	Full FLuc ctr
CCOc1ccc(CCN2C(=O)C3C4CCC(O4)C3C2=O)cc1OCC (centres undefined)	1	8	-5	5	-4	-2	.	.
COc1cc(C[C@@H](CO)[C@H](CO)Cc2ccc(O)c(OC)c2)ccc1O	1	3	1	-1	-2	0	.	.
C[C@H]1[C@H](C)CC[C@]2(C(=O)O)CC[C@]3(C)C(=CC[C@@H]4[C@@]5(C)CC[C@H](O)C(C)(C)[C@@H]5CC[C@]43C)[C@H]12	13	78*	-21	5	22	1	15	.
CS(=O)(=O)c1ncc(Cl)c(C(=O)Nc2ccc(OC(F)F)cc2)n1	4	92*	13	-24	?	18*	100*	52*
CCOC(=S)SCC(=O)Nc1nc(-c2ccccc2)cs1	2	60*	-13	-10	0	1	57*	100*
CCOC(=O)c1[nH]c2ccc(Cl)cc2c1NC(=O)/C=C/c1ccc2c(c1)OCO2	10	56*	15	-12	17	-1	45*	94*
CC(C)CC1NC(=S)N(Cc2ccccc2)C1=O (centres undefined)	2	87*	5	-16	6	1	82*	53*
CCc1ccc(C2=NN(CCC(=O)NC(C)c3ccc4c(c3)OCCO4)C(=O)CC2)cc1 (centres undefined)	1	-11	-11	-7	-5	0	.	.
CCCc1cc(=O)n2nc(N3CCC(C(=O)NCc4ccc(C)o4)CC3)sc2n1	-2	3	-2	12	.	.	.	.
O=S(=O)(c1ccc(Cl)c(NC(=S)N/N=C/c2c(F)cccc2F)c1)N1CCOCC1	4	50*	12	-29	-5	0	12	.
COCc1cc(C)n(CC(=O)Nc2ccc3c(c2)OCO3)c(=O)c1C#N	0	16	-1	9	-4	1	.	.
Cc1ccccc1NS(=O)(=O)c1ccc(C(=O)N2CCN(S(=O)(=O)c3ccccc3)CC2)cc1	1	-4	11	5	9	0	.	.
COc1ccccc1NC(=O)c1c(N=Cc2c(O)ccc3ccccc23)cnn1C	6	52*	24	-61	2	2	30	.
O=Nc1c(O)n(Cc2c(Cl)cccc2Cl)c2ccccc12	6	52*	22	-27	-10	1	33	.

Bioassay records (PubChem BioAssay)
